Test results published in PubChem BioAssay (NCI).
Several values for one entry are separate records, joined by “and”; a condition that tells them apart may be missing. Equal values may be shown once. This is part of a sample that, as a whole, favours compounds with a hit. Of some 83,000 tested, about 20% had one in any assay.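 The endpoint reported here, percent growth, reads 100 for growth as untreated, 0 for no net growth and -100 for all cells dead.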 Activity calls are given as the source filed them. The calls were made as follows: active = growth percent below 10; inactive = the rest.

tested on: MDA-MB-468 breast; assay: NCI-60 one-dose screen, 48 h (100 = growth as untreated, 0 = no growth, -100 = all killed); conditions: 10 µM unless noted

| Structure (SMILES) | growth |
| --- | --- |
| Cc1ccc(NC(=O)c2[nH]c(SCCN(C)C)nc2-c2ccc(F)cc2)cc1C#Cc1cnc2cccnn12 | 83.1% (inactive) |
| COc1ccc(OC)c(CCn2cncc2-c2c[nH]c3cc(Br)ccc23)c1 | -5.69% (active) |
| N#Cc1nc(-c2ccc(F)cc2)oc1S(=O)(=O)N1CCOCC1 | 29% (inactive) |
| Nc1nc(N)c2c(n1)NC(c1sc(Cl)nc1Cl)CC(c1ccccc1)=N2 (stereo not given) | -2.14% (active) |
| C#CCOC(=O)C(N)CSSCC(N)C(=O)O (stereo not given) | 109% (inactive) |
| CCC(O)c1ccccc1 (stereo not given) | 108% (inactive) and 97.6% (inactive) |
| CCOc1cc(C(C)(C)C)ccc1C1=N[C@H](c2ccc(Cl)cc2)[C@H](c2ccc(Cl)cc2)N1C(=O)N1CCN(CC#Cc2cccc3c2CN([C@@H]2CCC(=O)NC2=O)C3=O)CC1 | -21.9% (active) |
| C#CCNC(=O)[C@]1(C)CCC[C@@]2(C)[C@H]1CC=C1C=C(C(C)C)CC[C@@H]12 | 101% (inactive) |
| CCOC(=O)c1c(NCC(=O)Nc2cccc(Cl)c2)sc2c1CCCC2 | 73% (inactive) |
| CC1(C)CC[C@]2(C(=O)O)CC[C@]3(C)C(=CC[C@@H]4[C@@]5(C)C/C(=C/c6ccco6)C(=O)C(C)(C)[C@@H]5CC[C@]43C)[C@@H]2C1 | -3.74% [100 µM] (active) |
| C#CCC#CCN1CCC[C@H]1C(=O)NCC(=O)OC | 99.1% (inactive) |
| CCSCC1CC(O)(c2ccccc2)CC(c2ccc(F)cc2)O1 (stereo not given) | 8.89% (active) |
| CC(C)C(C(=O)CCN(C)C)c1ccc(Cl)cc1 (stereo not given) | 78.6% (inactive) |
| CCCCCCCC(=O)SCC/C=C/[C@@H]1CC(=O)NCc2nc(co2)C2=N[C@@](C)(CS2)C(=O)N[C@@H](C(C)C)C(=O)O1 | -0.758% (active) |
| CC(=O)N(CC(O)CO)c1c(I)c(C(=O)NCCO)c(I)c(C(=O)NCC(O)CO)c1I (stereo not given) | 110% (inactive) |
| CS(=O)(=O)c1nccc(-c2c(-c3cccc(OCc4ccc(F)cc4)c3)nc3sccn23)n1 | -63.6% (active) |
| Cc1ccc(/C=C/c2c(C(=O)/C=C/c3ccc(Cl)cc3)c(C)nc3ccccc23)cc1 | -23.3% (active) |
| COC(=O)C(Cc1ccccc1)n1cc(COc2nc(Cl)nc(Nc3ccc(Cl)cc3)n2)nn1 (stereo not given) | 69.1% (inactive) |
| FC(F)(F)c1ccc(-c2nc(-c3nc4cc(Cl)c(Cl)cc4[nH]3)c3ccccn23)cc1 | 41.9% (inactive) |
| Cc1csc(Nc2nc(-c3ccc(Cl)cc3)nc(C(Cl)(Cl)Cl)n2)n1 | 9.54% (active) |

| Structure (SMILES) | growth |
| --- | --- |
| N=C(N)/N=C(\CCc1nc2ccccc2[nH]1)c1nc2ccccc2[nH]1 | 109% (inactive) |
| CC(C)Cc1ccc(C(C)C(=O)NCc2ccc(Cn3c(=O)sn(CCCCl)c3=O)cc2)cc1 (stereo not given) | 80.8% (inactive) and -83.8% (active) |
| CCN(CC)c1ccc2nc3c4ccccc4c(=NC(=O)c4ccccc4-c4c5ccc(N(CC)CC)cc5[o+]c5cc(N(CC)CC)ccc45)cc-3oc2c1 | -59.2% (active) |
| Cc1cc(N(CCNc2ccnc3cc(Cl)ccc23)Cc2ccc3c(c2)OCO3)nc(N2CCN(C)CC2)n1 | -59% (active) |
| O=C(CCOCCNC(=O)COc1ccc2c(c1)OCC(c1ccc(F)cc1)C2=O)NCCCC(O)(P(=O)(O)O)P(=O)(O)O (stereo not given) | 106% (inactive) |
| O=C(Nc1ccc([N+](=O)[O-])cc1Cl)c1cc(Cl)ccc1O | -21.5% (active) and -24.3% (active) |
| Cn1[nH]cc(/C=N/C(N)=O)c1=O | 119% (inactive) |
| O=C(Nc1ccc(N2CCNCC2)cn1)c1[nH]ncc1Nc1ncnc2sccc12 | -59.5% (active) |
| O=C(OCc1ccc2c(Br)cc(Br)c(O)c2n1)N1CCN(C(=O)c2cc3ccccc3[nH]2)CC1 | 21.9% (inactive) |
| COc1ccc(/C=N/NC(=O)Cn2c(-c3ccc(S(C)(=O)=O)cc3)nc3ccccc32)cc1 | 98.3% (inactive) |
| O=C(O)CC(Cl)C(Cl)CC(=O)O (stereo not given) | 114% (inactive) |
| COc1cc2c3c(c(=O)oc2cc1OS(=O)(=O)c1ccc(C(F)(F)F)cc1)CCCCC3 | 67% (inactive) |
| N#C/C(=C\c1ccc2ccccc2c1)c1cc2ccccc2[nH]1 | 30.5% (inactive) |
| C[N+]1(CC2CO2)CCCCCC1 (stereo not given) | 103% (inactive) |
| CN(CCCNC(=O)CCOCCOCCOCCNC(=O)Cc1ccc2ccc3cccc4ccc1c2c34)CCCNc1cc(-c2ccc3ccccc3c2)nc2ccccc12 | -92.2% (active) |
| CC(=O)c1ccc(NS(=O)(=O)c2ccc([N+](=O)[O-])cc2)cc1 | 98.9% (inactive) |
| Cn1ccnc1C(=O)/C=C/c1ccc(CC(=O)Nc2cc(F)c(F)c(F)c2)cc1 | -23.4% (active) |
| CC(c1ccccc1)C(C(=O)c1ccccc1)c1ccccc1 (stereo not given) | 81.5% (inactive) |
| Cn1c(-c2ccccc2)c(/C=C/C2=[N+](C)c3ccccc3C2(C)C)c2ccccc21 | -16.5% (active) |
| O=C(CN1C(=O)NC2NC(=O)NC21)N/N=C/c1ccc(Cl)cc1Cl (stereo not given) | 99.9% (inactive) |
